Our source for the binding signal values is publication PMC10668032, “Altered binding affinity of SIX1-Q177R correlates with enhanced WNT5A and WNT pathway effector expression in Wilms tumor”.

Over roughly 33,000 sequences, “e-score” has its median near -0.05; the highest 2% begin near 0.38. What follows is part of a selection rich in the highest values, with near analogues and random picks from the rest.

The assay addresses T1, SIX1-Q177R homeodomain (human, UniProt Q15475 108-198, Q177R).
T1 sequence: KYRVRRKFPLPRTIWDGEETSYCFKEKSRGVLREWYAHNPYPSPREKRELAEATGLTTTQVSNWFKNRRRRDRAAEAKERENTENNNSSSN
Description: universal protein binding microarray; Universal all-10-mer PBM (8x60K, AMADID 030236), 300 nM GST-tagged protein, Alexa Fluor 488 anti-GST; buffer, salt, pH and temperature not stated (as in Berger); high values mean tight binding. To be noted: protein: ivt; tags: N-terminal GST; dsDNA, one strand shown. A digest of the protocol: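 After in vitro transcription/translation, GST-tagged homeodomains were quantified against a recombinant GST standard curve by anti-GST western blot. They were then placed in duplicate at 300 nM final concentration on universal 'all 10-mer' protein binding microarrays of 8×60K format.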
On to GGAAGACA, for which the binding signal is 0.155 ± 0.0119 E-score. For the sequence GTGAGCAC, the binding signal stood at 0.159 ± 0.0143 E-score. The value for CGGTGAGA was 0.177 ± 0.0168 E-score; that for ACACCACG was 0.4775 ± 0.00181 E-score; that for CCCGACGC was 0.151 ± 0.00346 E-score. As to GGCACACC, the binding signal stood at 0.351 ± 0.0301 E-score. With CACCACAC the figure was 0.426 ± 0.00815 E-score. With GGTGTAGA the figure was 0.4728 ± 0.00114 E-score. For CCCCACGA, the binding signal was 0.1526 ± 0.000735 E-score. With GCCACACC the figure was 0.367 ± 0.0389 E-score; with TATACACA, 0.169 ± 0.034 E-score; with CAACGCCG, 0.164 ± 0.00575 E-score. With GAGTCACC the figure was 0.157 ± 0.0094 E-score. With GCGGATAA the figure was 0.162 ± 0.0348 E-score; with GTGTACAA, 0.4291 ± 0.00333 E-score; with GGTGTGAA, 0.427 ± 0.00482 E-score.

On to ACACACAG, for which the binding signal stood at 0.269 ± 0.0266 E-score.

As for GACACCGA, the binding signal is 0.486 ± 0.00613 E-score. The value for ATAAACAC was 0.365 ± 0.0198 E-score; that for ACCATGGT was 0.2 ± 0.05 E-score; that for AGTGTTAA was 0.394 ± 0.0556 E-score. The value for ATGGGATC was 0.185 ± 0.00496 E-score; that for AAACCCCT was 0.178 ± 0.0353 E-score; that for GGGTAATA was 0.264 ± 0.00387 E-score. Regarding ATACACGC, the binding signal was found to be 0.396 ± 0.0178 E-score. The value for AACACCAT was 0.457 ± 0.0053 E-score; that for ACCCCCAC was 0.282 ± 0.0258 E-score; that for AAGGGGTC was 0.17 ± 0.00583 E-score. With ACACATGC the figure was 0.176 ± 0.0202 E-score; with GCGTGATA, 0.173 ± 0.0569 E-score; with AGTGTGGC, 0.193 ± 0.0161 E-score. With CCGGTATA the figure was 0.183 ± 0.0142 E-score.

For the sequence AAAGTGTC, the binding signal is 0.36 ± 0.0233 E-score. The value for TATGGACA was 0.167 ± 0.0099 E-score; that for AAGTACAC was 0.425 ± 0.0204 E-score; that for GAGGTATC was 0.337 ± 0.00525 E-score.

For the sequence GGGTATTA, the binding signal worked out at 0.161 ± 0.054 E-score. The value for CACCACAG was 0.322 ± 0.0259 E-score. With GGGAGTAA the figure was 0.225 ± 0.0261 E-score.

For the sequence GAGGATAC, the binding signal amounted to 0.235 ± 0.0473 E-score. With AGTGTATA the figure was 0.359 ± 0.0244 E-score; with CACCGGAG, 0.328 ± 0.00104 E-score. Regarding CGACCCCG, the binding signal is 0.255 ± 0.0544 E-score.

Consider GGTATACA, for which the binding signal came out at 0.269 ± 0.00593 E-score. ACACGGGC: the binding signal amounted to 0.4237 ± 0.000962 E-score. The value for ACCGGGTA was 0.212 ± 0.00998 E-score; that for ACTAGGGA was 0.18 ± 0.018 E-score; that for CACGGAGC was 0.163 ± 0.00672 E-score. As to GTGTTAAC, the binding signal was determined as 0.415 ± 0.0316 E-score. With CCCGACCA the figure was 0.204 ± 0.0179 E-score; with GAGAACAC, 0.3811 ± 0.000742 E-score. The value for TTACACAA was 0.223 ± 0.0118 E-score; that for CGCCCAGC was 0.161 ± 0.0486 E-score.

In the case of GTGTGGCA, the binding signal came to 0.246 ± 0.0251 E-score. Regarding GTGTGGGA, the binding signal came to 0.286 ± 0.0336 E-score. With GTGTGGAA the figure was 0.193 ± 0.0214 E-score; with CAGCACCC, 0.188 ± 0.00201 E-score; with CGTGATAC, 0.248 ± 0.0091 E-score.

CACGTGTA: the binding signal worked out at 0.4 ± 0.0127 E-score. With GGGGATCA the figure was 0.275 ± 0.0112 E-score; with GTGTCAAC, 0.443 ± 0.00646 E-score.

For the sequence CCTATAAC, the binding signal came to 0.194 ± 0.0389 E-score. With ACGTGTGC, the binding signal worked out at 0.16 ± 0.0249 E-score. Turning to GGTGTTCA, the binding signal is 0.4614 ± 0.000559 E-score.

On to CACCGTGG, for which the binding signal is 0.333 ± 0.0206 E-score. With AACACACG the figure was 0.231 ± 0.0156 E-score; with GAACACGA, 0.3393 ± 0.000771 E-score; with CACTGTGC, 0.204 ± 0.00431 E-score. The value for TCGGATAA was 0.194 ± 0.0204 E-score; that for AACACTTG was 0.336 ± 0.0307 E-score; that for TCGGCACA was 0.217 ± 0.0118 E-score. With ACACGGAA the figure was 0.398 ± 0.0244 E-score. As for CCCAACAC, the binding signal was determined as 0.403 ± 0.0145 E-score.

As for ACCCAAGT, the binding signal was 0.157 ± 0.00998 E-score.

As for GCACCGCC, the binding signal stood at 0.265 ± 0.00467 E-score. The value for ACCCCATA was 0.249 ± 0.00713 E-score; that for GTGTCGTA was 0.45 ± 0.0119 E-score. The value for CATACACG was 0.385 ± 0.00816 E-score. With CCGACGCC the figure was 0.154 ± 0.0342 E-score; with GTATCCCA, 0.252 ± 0.00467 E-score. In the case of AAGTGTAA, the binding signal was found to be 0.4 ± 0.0567 E-score. As to AGGATACA, the binding signal is 0.159 ± 0.0108 E-score.

AGGCTACC: the binding signal is 0.187 ± 0.00757 E-score. The value for CTAGACCC was 0.184 ± 0.00755 E-score; that for CACACCGG was 0.418 ± 0.0186 E-score. The value for ACTGACAA was 0.153 ± 0.0151 E-score.
